In assay [1] the test system is Zika virus NS2B-NS3 protease (linked construct). Briefly: Primary screen NINDS Rhodamine qHTS for Zika virus inhibitors (AID 1347160). Note: nearly all actives have a fitted effect of over 55% in size. Note: potency is the fitted concentration of half-maximal effect. In short, it runs like this: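 Percent inhibition, normalized to uninhibited and enzyme-free controls, is fitted to a 4-parameter Hill equation. Fluorescence change comes from a 15-min cleavage of 1.5 microM bis-peptide Rhodamine110 substrate by 25 nM linked NS2B-NS3 at room temperature.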

A short description of assay [2]: HPAF-II Cancer Cell Toxicity qHTS against the NCATS CANVASS Library (AID 1347346). Note: nearly all actives have a fitted effect of over 55% in size. Note: potency is the fitted concentration of half-maximal effect. The procedure, abridged: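 HPAF-II cells at 1000 cells/well were treated with an 11-point concentration series for 72 hours at 37 degrees C. Viability read by CellTiter-Glo luminescence.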
Assay [3] in a line: OV-SAHO Cancer Cell Toxicity qHTS against the NCATS CANVASS Library (AID 1347348). Note: nearly all actives have a fitted effect of over 55% in size. Note: potency is the fitted concentration of half-maximal effect. The procedure, abridged: (§1)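 Per well, 1000 cells; exposure 72 h with compound at 11 final concentrations; readout CellTiter-Glo luminescence.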
In general terms: In qHTS, concentration-response curves come from the screen itself.

Assay [4] is described as follows: U-118MG Cancer Cell Toxicity qHTS against the NCATS CANVASS Library (AID 1347351). Note: potency is the fitted concentration of half-maximal effect. The procedure, abridged:
as §1

A short description of assay [5]: COV-362 Cancer Cell Toxicity qHTS against the NCATS CANVASS Library (AID 1347352). Note: series mostly up to about 38 µM. The procedure, abridged:
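Cells at 1000/well were given compound 4 h after plating in an 11-point series. Viability was read by CellTiter-Glo luminescence after 72 h at 37 degrees C.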

A short description of assay [6]: HEK293 18hr Apoptosis Induction qHTS against the NCATS CANVASS Library (AID 1347357). The procedure, abridged: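 HEK293 cells (500 per well, DMEM with 10% FBS) were treated with natural products, incubated 18 hours at 37 degrees C, then caspase-3/7 activity was read by Caspase-Glo luminescence after 15 min at room temperature.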
Assay [7] in a line: HPAF-II 12hr Apoptosis Induction qHTS against the NCATS CANVASS Library (AID 1347358). The procedure, abridged:
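HPAF-II cells, 500/well in DMEM + 10% FBS, exposed 12 hours at 37 degrees C to compound (11-point). Caspase-Glo 3/7 added for 15 min at room temperature; luminescence reflects caspase-3/7 activity.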

Assay [8] is described as follows: HEK293 24hr Apoptosis Induction qHTS against the NCATS CANVASS Library (AID 1347359). In short, it runs like this: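 HEK293 cells (500/well, DMEM + 10% FBS) were exposed to compounds in an 11-point series for 24 hours at 37 degrees C, then caspase-3/7 activity was read by Caspase-Glo DEVD luciferase luminescence after 15 min.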
Assay [9] can be described thus: HPAF-II 18hr Apoptosis Induction qHTS against the NCATS CANVASS Library (AID 1347360). In short, it runs like this: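 HPAF-II cells (500/well, DMEM + 10% FBS) were exposed to compounds for 18 hours at 37 degrees C. Caspase-3/7 activity was then read by Caspase-Glo 3/7 luminescence after 15 min at room temperature.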
The nature of assay [10]: HEK293 12hr Apoptosis Induction qHTS against the NCATS CANVASS Library (AID 1347361). In short, it runs like this:
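Read-out: Caspase-Glo 3/7 luminescence (DEVD substrate), 15 min RT. Preceded by 12 h compound exposure of HEK293, 500 cells/well, 11-pt qHTS titration; doxorubicin titration as control.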

Assay [11] deals with Luciferin 4-monooxygenase (Photinus pyralis) (UniProt P08659). Briefly: Firefly luciferase counterscreen qHTS: Assay Interference Panel against the NCATS CANVASS Library (AID 1347363). Note: series mostly up to about 57 µM. The procedure, abridged: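 Purified P. pyralis luciferase was added to compounds (11-point series) preincubated 15 min at room temperature with substrate containing 0.013 mM D-luciferin and 0.013 mM ATP; luminescence was read after 5 min.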
Luciferin 4-monooxygenase (Photinus pyralis), sequence (P08659 whole entry, looked up): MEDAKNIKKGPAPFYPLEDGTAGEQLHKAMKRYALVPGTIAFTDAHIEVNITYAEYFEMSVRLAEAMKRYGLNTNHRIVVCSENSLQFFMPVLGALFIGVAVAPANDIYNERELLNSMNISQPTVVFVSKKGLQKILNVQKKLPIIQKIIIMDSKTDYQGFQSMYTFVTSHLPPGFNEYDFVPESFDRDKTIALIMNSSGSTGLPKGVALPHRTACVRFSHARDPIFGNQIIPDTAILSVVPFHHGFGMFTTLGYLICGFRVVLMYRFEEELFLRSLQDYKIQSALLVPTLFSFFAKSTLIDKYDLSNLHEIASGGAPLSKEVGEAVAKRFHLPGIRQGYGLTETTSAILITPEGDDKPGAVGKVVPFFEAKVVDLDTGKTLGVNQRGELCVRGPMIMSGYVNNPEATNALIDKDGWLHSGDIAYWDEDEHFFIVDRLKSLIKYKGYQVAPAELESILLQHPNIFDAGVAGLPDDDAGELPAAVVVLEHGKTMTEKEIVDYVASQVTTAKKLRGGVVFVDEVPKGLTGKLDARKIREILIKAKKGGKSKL
Background: Counterscreens check selectivity or assay interference.

Assay [12] is described as follows: MCF7 Cancer Cell Toxicity qHTS against the NCATS CANVASS Library (AID 1347369). Note: potency is the fitted concentration of half-maximal effect. The procedure, abridged: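 MCF7, 500 cells/well; cpds 11-pt qHTS; 72 hr, 37C/5% CO2; CellTiterGlo ATP luminescence.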
Assay [13] can be described thus: qHTS for ATAD5 Antagonist screened against the NCATS CANVASS Library (AID 1347370). Note: nearly all actives have a fitted effect of over 65% in size. Note: potency is the fitted concentration of half-maximal effect. The procedure, abridged:
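HEK293T cells with stably integrated ATAD5-luciferase reporter, 2000/well, 5 h attachment; compounds plus 10 µM 5-fluorouridine, 16 h at 37 °C. Luciferase luminescence read, with CellTiter-Fluor viability read first.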

Assay [14] in a line: J3T Cancer Cell Toxicity qHTS against the NCATS CANVASS Library (AID 1347371). Note: potency is the fitted concentration of half-maximal effect. The procedure, abridged: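 J3T dog glioma cells, 500 per well, treated 72 h at 37C with compounds (11-point qHTS); viability from ATP content by CellTiterGlo luminescence; bortezomib titration as control.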
Assay [15] concerns the target Nuclear receptor subfamily 1 group I member 3 (Homo sapiens) (UniProt Q14994). Briefly: qHTS for Constitutive Androstane Receptor (CAR) Antagonist screened against the NCATS CANVASS Library (AID 1347372).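 Note: cells stimulated with 50 nM CITCO agonist so inhibition reflects antagonism; series mostly up to about 46 µM.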 The procedure, abridged:
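HepG2 cells stably carrying hCAR and a CYP2B6-2.2kb luciferase reporter were exposed to compounds plus 50 nM CITCO for 24hr at 37C. CAR activity was read by ONE-Glo luminescence, with viability measured first by CellTiter-Fluor.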

Assay [16] can be described thus: 10-beta competent E. coli microbial cell viability qHTS against the NCATS CANVASS Library (AID 1347376). Note: series mostly up to about 46 µM. In short, it runs like this:
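10-beta competent E. coli (0.2 OD) were exposed overnight at 37C to compounds in an 11-point series. Viability was read as ATP-dependent BacTiter-Glo luminescence after 20 min at room temperature.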

The nature of assay [17]: qHTS for Inflammasome Signaling Inhibitors: IL-1-beta AlphaLISA screen against the NCATS CANVASS Library (AID 1347379).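 For Potency: secreted IL-1B measured as AlphaLISA emission at 615 nm; potency is the fitted concentration of half-maximal effect.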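 Note: human THP-1 cells primed with LPS then triggered with ATP.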 In short, it runs like this: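 THP-1 cells pretreated 1 hr with compound (up to 57.5 uM final), then stimulated with LPS (250 ng/mL final) and ATP (1.25 mM final). Secreted IL-1B measured by AlphaLISA after 16 hr; glyburide as positive control.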
Assay [18] is described as follows: Inflammasome Signaling qHTS Counterscreen: IL-1-beta AlphaLISA counterscreen against the NCATS CANVASS Library (AID 1347381).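 Note: cell-free check with purified IL-1β in medium and no THP-1 cells; series mostly up to about 57 µM.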 The procedure, abridged:
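Cell-free interference check: compounds added to medium spiked with 4 pg purified IL-1β. Anti-IL-1β acceptor beads (6 ug/mL) with 0.6 nM biotinylated antibody added for 1 h at RT, then streptavidin donor beads (24 ug/mL) for 30 min in the dark. AlphaLISA read at 680/615 nm.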

Assay [19] can be described thus: Cytotoxicity qHTS for assessment of Hepg2 cells membrane integrity screened against the NCATS CANVASS Library (AID 1347387). The procedure, abridged:
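HepG2 cells (2000/well) attached overnight, then exposed 5 hr at 37C to compounds in an 11-point series (0.59 nM - 46 uM final). LDH release from damaged membranes read fluorometrically (CytoTox-ONE; 560/590 nm) after 10 min at room temperature.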

A short description of assay [20]: Vero-766 cells viability qHTS against the NCATS CANVASS Library: Counterscreen for Zika virus inhibition assay (AID 1347394). Note: series mostly up to about 46 µM; nearly all actives have a fitted effect of over 60% in size. The procedure, abridged: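 Uninfected Vero 766 (African green monkey) cells, 1000/well, attached overnight, then exposed 72 h at 37C to compounds (11-point qHTS). Viability read by CellTiter-Glo luminescence; media-only wells served as 100% inhibition.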

Inconclusive results are not listed. The source made the active and inactive calls. Calls come from the whole dose curve; as a rule, active = well fitted curve in the direction sought with a large enough effect; inconclusive = small, poorly fitted or top-dose-only effect, or another doubt; inactive = no such curve, though single readings can be large; an effect the other way counts as inactive or inconclusive.

Nuclear receptor subfamily 1 group I member 3 (Homo sapiens), sequence (Q14994 whole entry, looked up): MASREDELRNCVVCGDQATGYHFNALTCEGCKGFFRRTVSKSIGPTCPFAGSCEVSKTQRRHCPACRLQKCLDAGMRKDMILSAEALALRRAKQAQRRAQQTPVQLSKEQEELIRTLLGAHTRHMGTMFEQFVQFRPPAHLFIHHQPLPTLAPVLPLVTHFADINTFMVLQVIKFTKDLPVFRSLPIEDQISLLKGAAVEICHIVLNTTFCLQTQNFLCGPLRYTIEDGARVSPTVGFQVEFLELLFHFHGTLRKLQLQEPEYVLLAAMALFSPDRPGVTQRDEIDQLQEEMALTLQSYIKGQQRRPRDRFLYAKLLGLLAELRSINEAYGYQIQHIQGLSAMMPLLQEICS

`CC1=CC[C@@]2(C[C@@H]1O)[C@@H](C(=O)O)CC[C@H]2C(C)C`: the Potency result in [1], in assay [2], in assay [3], in assay [4], in assay [5] and in [6] was “inactive” in each case. The Potency entry in [7], in assay [8], in [9], in [10], in assay [11] and in [12] was “inactive” each time. Also, the Potency entry in [13], in assay [14], in assay [15], in [17] and in assay [20] was “inactive” throughout. For the same compound, the outcome in [16], in assay [18] and in assay [19] was inactive.
On to `C=C1C(=O)O[C@H]2C[C@H](C)[C@@H]3CC(=O)C(C)=C3[C@H](O)[C@H]12`, for which the Potency result in assay [1], in assay [7], in assay [8], in assay [9] and in assay [11] was “inactive” in each case. For the same compound, the Potency in assay [2] is 13.3 µM (active); in assay [3] it was 14.9 µM (active); in assay [4], 18.8 µM (active); in assay [12], 18.6 µM (active); in assay [13], 13.2 µM (active); in assay [14], 23.5 µM (active). Moreover, the Potency in [17] is 10.9 µM (active). The result in assay [16] and in assay [18] was inactive.
With `C/C(=C\[C@H](C)C(=O)CCCC1CC(=O)NC(=O)C1)C(O)[C@@H](C)[C@H](O)C/C=C/CC/C=C/C(=O)O` (stereo partly drawn), the Potency in assay [1] was 55.3 µM (active). Moreover, the Potency entry in assay [2], in assay [3], in assay [4], in assay [5], in [6] and in assay [7] was “inactive” in each case. In addition, the Potency result in [8], in assay [9], in assay [10], in [11], in assay [12] and in assay [13] was “inactive” in each case. The Potency result in assay [14], in assay [15], in [17] and in assay [20] was “inactive” each time. Further, the result in assay [16], in assay [18] and in assay [19] was inactive.
Consider `CO[C@@H]1[C@H](O)[C@@H](C)O[C@@H](OC[C@@H]2C(C)OC(=O)/C=C/[C@H](C)C(O[C@@H]3O[C@H](C)CC4(OC(=O)O[C@@H]4C)C3O)[C@@H](C)CC(C)C(=O)CC[C@H]3OC23)[C@@H]1OC` (stereo partly drawn), for which the Potency in assay [1] was 49.3 µM (active). The Potency result in assay [2], in [3], in [4], in assay [5], in assay [6] and in assay [7] was “inactive” each time. The Potency entry in [8], in assay [9], in assay [10], in assay [11], in assay [12] and in [14] was “inactive” throughout. Besides, the Potency entry in assay [15], in assay [17] and in assay [20] was “inactive” throughout. Further, the result in [16], in assay [18] and in assay [19] was inactive.
On to `C=C1C[C@@]23C=CC(=O)[C@@](C)(CCC(=O)Nc4c(O)ccc(C(=O)O)c4O)C2C[C@@H]1C(O)C3` (stereo partly drawn), for which, in [1], the Potency was 44 µM (active). The Potency entry in assay [2], in assay [3], in assay [4], in [5], in [6] and in [7] was “inactive” each time. Further, the Potency result in [8], in [9], in assay [10], in [11], in assay [12] and in assay [13] was “inactive” throughout. For the same compound, the Potency entry in assay [14], in assay [15], in assay [17] and in [20] was “inactive” each time. Besides, the call in assay [16], in assay [18] and in assay [19] was inactive.

These data come from PubChem BioAssay (NCATS).
